Laboratory results: PubChem BioAssay

biological target: Voltage-gated potassium channel subunit beta-2 (Rattus norvegicus) (UniProt P62483); test: enhancers of rat Kvbeta2 NADPH turnover – biochemical, NADPH fluorescence, primary screen (AID 623); settings: Recombinant KvBeta, NADPH fluorescence decrease slope, 10 min; at 10 µM; stronger effect = lower value;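 also: fluorescence intensity change per second fitted from 20 to 320 s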
Sequence (P62483 whole entry, looked up): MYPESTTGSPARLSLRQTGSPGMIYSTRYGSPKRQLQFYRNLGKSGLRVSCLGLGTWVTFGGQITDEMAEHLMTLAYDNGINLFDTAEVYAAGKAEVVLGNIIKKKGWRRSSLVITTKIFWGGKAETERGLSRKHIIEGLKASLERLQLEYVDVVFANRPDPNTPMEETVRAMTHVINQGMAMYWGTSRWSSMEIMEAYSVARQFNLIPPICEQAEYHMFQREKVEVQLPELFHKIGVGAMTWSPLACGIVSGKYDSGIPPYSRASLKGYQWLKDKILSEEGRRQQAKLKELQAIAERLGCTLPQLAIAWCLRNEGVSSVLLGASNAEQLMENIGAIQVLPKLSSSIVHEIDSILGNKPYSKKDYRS

NADPH fluorescence slope, inactive:
COc1ccc(-c2cc3c(=O)n(CC(=O)NC4CCN(Cc5ccccc5)CC4)ncn3n2)cc1 -4.1e-05
Cc1c(C(=O)OC2CCCCC2)[nH]c2c1C(=O)CC(C)(C)C2 -9.3e-06
CC(CCc1ccccc1)NCc1ccncc1 (stereo not drawn) -1.4e-05
COCCN(CCOC)S(=O)(=O)c1ccc(C(=O)Nc2nnc(C3CC3)o2)cc1 -3.8e-05
Cc1sc2ncn3ncnc3c2c1C -3.8e-05
CSc1nc2ccc(Nc3nc(N4CCOCC4)nc(N4CCOCC4)n3)cc2s1 -2.2e-05
Cc1cc(C(N)=O)c2cc(Br)ccc2n1 -5.1e-05
COc1ccc(-c2ccc(-c3noc(-c4cccs4)n3)c(OC)n2)cc1 -6.5e-07
O=C1CCCc2c1cc(C(=O)NCCCN1CCOCC1)c(=O)n2-c1ccc(Cl)cc1 -4e-05
Cc1ccc(-n2ncc3c(=O)[nH]c(SC(C)C)nc32)cc1 -4.4e-06
Cc1ccccc1N1C(N)=NC(N)=NC1(C)C -1.3e-05
CCCc1nnc(SCC(=O)N2CCOCC2)n1Cc1ccco1 -5.1e-05
CC1CCN(CCn2c(=S)[nH]c3ncccc3c2=O)CC1 -3.5e-05
CCOc1ccc(-c2nnn(CC(=O)N3CCN(c4ccc(F)cc4)CC3)n2)cc1OCC -1.5e-05
O=C1CCCCCN1CSc1nc2ccccc2s1 -0.000138
S=c1[nH]nc(Cc2ccccc2)n1-c1ccccc1 -3.9e-05
O=C(NCc1cccnc1)C1c2ccccc2C(=O)N1Cc1ccco1 (stereo not drawn) -1.9e-05
Cn1c(C(=O)OCC(=O)NCC2CCCO2)cc2sccc21 (stereo not drawn) 9.3e-06
Nn1c(SCc2csc(-c3ccccc3)n2)nnc1-c1cccs1 -7.1e-06
CCOC(=O)Nc1ccc(NS(=O)(=O)c2ccc(C)cc2)cc1 8.9e-06
COC(=O)CN1C(=O)CC(C)(C)S(=O)c2ccccc21 (stereo not drawn) -5.2e-05
Cn1c(Cc2ccccc2)nnc1SCC(=O)c1ccc(Br)s1 -1.4e-05
CC(=O)Nc1ccc(S(=O)(=O)Nc2nc3c(s2)CCCC3)cc1 -4.4e-05
COc1cccc(-c2nnn(CC(=O)O)n2)c1 2.6e-06
CCN(CC(=O)Nc1ccc(S(N)(=O)=O)cc1)S(=O)(=O)c1cc(C)ccc1OC -4.7e-05
CC(=O)c1c(C)[nH]c(C(=O)N2CCN(C(=O)c3ccco3)CC2)c1C 9e-06
COCCCn1nnnc1SCC(=O)Nc1nc(C)c(C)s1 -5.5e-05
CC(C)Cc1nc2oc3c(N4CCN(CCO)CC4)ncnc3c2c2c1CCCC2 4e-05
Brc1ccc(-c2csc(/N=C/N3CCOCC3)n2)cc1 -8.8e-05
N#CCCN(C(=O)Nc1ccc(Cl)cc1)c1ccccc1 2.2e-05
O=C(NC1CCCC1)C(c1cccs1)N(Cc1ccco1)C(=O)Cn1nnc(-c2cccs2)n1 (stereo not drawn) -3.1e-05
CNC(=O)c1ccsc1NC(=O)c1ccccc1 -1.9e-05
Cc1ccccc1C(=O)NC1CCN(Cc2nnnn2CCc2ccccc2)CC1 -3.4e-05
CCOC(=O)CCc1c(C)nc2cc(-c3ccc(F)cc3)[nH]n2c1=O -3.9e-05
O=C(CCNS(=O)(=O)c1cccc2nsnc12)Nc1ccc2c(c1)OCCO2 -0.00049
Cn1c(CCNC(=O)c2ccco2)nc2cc(NC(=O)C3CCCCC3)ccc21 -0.000205
Cc1ccc(OCCC(=O)OCC(=O)C(C)(C)C)cc1 -5.3e-05
O=C(O)c1ccc2c(c1)C(=O)N(c1ccc(Cl)cn1)C2=O -2.8e-05
COc1cccc(/C=N/n2c(-c3ccco3)nc3ccccc3c2=O)c1 -4.4e-05

biological target: Alpha-2C adrenergic receptor (Homo sapiens) (UniProt P18825); test: compounds altering alpha2C-coupled GIRK flux – cell-based, HEK293 alpha2C/GIRK1/2, thallium flux, primary screen (AID 624;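 active = fluorescence slope after compound addition differing from the mean of all screened samples at 99.7% confidence, in either direction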;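 also: slope of fluorescence ratio to pre-addition baseline per second over 15 to 24 s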); settings: thallium flux BTC fluorescence, at 10 µM, actives lie on both sides
Sequence (P18825 whole entry, looked up): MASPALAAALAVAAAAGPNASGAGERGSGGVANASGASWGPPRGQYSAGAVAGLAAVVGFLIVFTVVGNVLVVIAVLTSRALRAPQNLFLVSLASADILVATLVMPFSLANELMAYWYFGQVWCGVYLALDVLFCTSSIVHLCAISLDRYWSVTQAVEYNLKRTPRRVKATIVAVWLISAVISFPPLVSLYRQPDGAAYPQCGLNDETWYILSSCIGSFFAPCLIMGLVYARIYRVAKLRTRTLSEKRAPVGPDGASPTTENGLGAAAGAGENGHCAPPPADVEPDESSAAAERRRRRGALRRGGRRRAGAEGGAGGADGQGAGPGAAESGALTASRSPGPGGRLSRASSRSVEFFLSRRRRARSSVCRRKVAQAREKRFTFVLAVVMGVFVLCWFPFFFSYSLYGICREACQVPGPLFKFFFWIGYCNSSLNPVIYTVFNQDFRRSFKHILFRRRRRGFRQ

slope, inactive:
COc1ccc(-c2cc3c(=O)n(CC(=O)NC4CCN(Cc5ccccc5)CC4)ncn3n2)cc1 0.00479
Cc1c(C(=O)OC2CCCCC2)[nH]c2c1C(=O)CC(C)(C)C2 0.00193
CC(CCc1ccccc1)NCc1ccncc1 (stereo not drawn) 0.00748
COCCN(CCOC)S(=O)(=O)c1ccc(C(=O)Nc2nnc(C3CC3)o2)cc1 0.00677
Cc1sc2ncn3ncnc3c2c1C 0.00315
CSc1nc2ccc(Nc3nc(N4CCOCC4)nc(N4CCOCC4)n3)cc2s1 0.00663
Cc1cc(C(N)=O)c2cc(Br)ccc2n1 0.0072
COc1ccc(-c2ccc(-c3noc(-c4cccs4)n3)c(OC)n2)cc1 0.00541
O=C1CCCc2c1cc(C(=O)NCCCN1CCOCC1)c(=O)n2-c1ccc(Cl)cc1 0.00614
Cc1ccc(-n2ncc3c(=O)[nH]c(SC(C)C)nc32)cc1 0.0066
Cc1ccccc1N1C(N)=NC(N)=NC1(C)C 0.00605
CCCc1nnc(SCC(=O)N2CCOCC2)n1Cc1ccco1 0.0036
CC1CCN(CCn2c(=S)[nH]c3ncccc3c2=O)CC1 0.00346
CCOc1ccc(-c2nnn(CC(=O)N3CCN(c4ccc(F)cc4)CC3)n2)cc1OCC 0.00403
O=C1CCCCCN1CSc1nc2ccccc2s1 0.00664
S=c1[nH]nc(Cc2ccccc2)n1-c1ccccc1 0.00525
O=C(NCc1cccnc1)C1c2ccccc2C(=O)N1Cc1ccco1 (stereo not drawn) 0.00603
Cn1c(C(=O)OCC(=O)NCC2CCCO2)cc2sccc21 (stereo not drawn) 0.00457
Nn1c(SCc2csc(-c3ccccc3)n2)nnc1-c1cccs1 0.00728
CCOC(=O)Nc1ccc(NS(=O)(=O)c2ccc(C)cc2)cc1 0.00595
COC(=O)CN1C(=O)CC(C)(C)S(=O)c2ccccc21 (stereo not drawn) 0.00765
Cn1c(Cc2ccccc2)nnc1SCC(=O)c1ccc(Br)s1 0.00563
CC(=O)Nc1ccc(S(=O)(=O)Nc2nc3c(s2)CCCC3)cc1 0.00526
COc1cccc(-c2nnn(CC(=O)O)n2)c1 0.00693
CCN(CC(=O)Nc1ccc(S(N)(=O)=O)cc1)S(=O)(=O)c1cc(C)ccc1OC 0.0034
CC(=O)c1c(C)[nH]c(C(=O)N2CCN(C(=O)c3ccco3)CC2)c1C 0.00697
COCCCn1nnnc1SCC(=O)Nc1nc(C)c(C)s1 0.00473
CC(C)Cc1nc2oc3c(N4CCN(CCO)CC4)ncnc3c2c2c1CCCC2 0.00359
Brc1ccc(-c2csc(/N=C/N3CCOCC3)n2)cc1 0.00566
N#CCCN(C(=O)Nc1ccc(Cl)cc1)c1ccccc1 0.00361
O=C(NC1CCCC1)C(c1cccs1)N(Cc1ccco1)C(=O)Cn1nnc(-c2cccs2)n1 (stereo not drawn) 0.00489
CNC(=O)c1ccsc1NC(=O)c1ccccc1 0.00587
Cc1ccccc1C(=O)NC1CCN(Cc2nnnn2CCc2ccccc2)CC1 0.0062
CCOC(=O)CCc1c(C)nc2cc(-c3ccc(F)cc3)[nH]n2c1=O 0.00335
O=C(CCNS(=O)(=O)c1cccc2nsnc12)Nc1ccc2c(c1)OCCO2 0.00512
Cn1c(CCNC(=O)c2ccco2)nc2cc(NC(=O)C3CCCCC3)ccc21 0.00612
Cc1ccc(OCCC(=O)OCC(=O)C(C)(C)C)cc1 0.0062
O=C(O)c1ccc2c(c1)C(=O)N(c1ccc(Cl)cn1)C2=O 0.00724
COc1cccc(/C=N/n2c(-c3ccco3)nc3ccccc3c2=O)c1 0.00576
